Screening results from PubChem BioAssay.
D1 antagonist = Antagonist of Human D 1 Dopamine Receptor: qHTS | HEK293 TREx D1 cells, calcium flux, dopamine EC80; active compounds read low | hit rate 3.2% among 360,000 | D(1A) dopamine receptor (Homo sapiens), P21728 | AID 504652, 2011 | activity change, negative = inhibition, % at 10 µM; in the data active = activity change below about -30%; note: % is set by controls: 0 for no effect and ±100 for the full control effect
Target sequence (P21728 whole entry, looked up): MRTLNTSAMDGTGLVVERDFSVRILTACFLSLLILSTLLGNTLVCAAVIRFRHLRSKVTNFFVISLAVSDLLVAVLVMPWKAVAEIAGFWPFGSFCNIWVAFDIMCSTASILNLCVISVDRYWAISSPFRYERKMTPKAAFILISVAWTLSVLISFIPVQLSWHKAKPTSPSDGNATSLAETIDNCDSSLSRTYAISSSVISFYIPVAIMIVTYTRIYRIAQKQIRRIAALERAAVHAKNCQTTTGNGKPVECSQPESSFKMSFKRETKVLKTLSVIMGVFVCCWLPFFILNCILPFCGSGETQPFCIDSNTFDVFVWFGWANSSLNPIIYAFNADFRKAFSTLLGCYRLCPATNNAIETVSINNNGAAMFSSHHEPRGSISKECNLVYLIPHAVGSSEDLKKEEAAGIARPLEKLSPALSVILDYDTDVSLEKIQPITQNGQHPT
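Tetracycline-induced HEK293 Trex D1 cells, force-coupled to calcium, dye-loaded; compounds added and read 180 s, then EC80 dopamine added and calcium flux tracked kinetically another 180 s.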
TRHR ag = qHTS for Small Molecule Agonists and Allosteric Enhancers of Human TRH Receptor: Primary Screen for Agonists; Thyrotropin-releasing hormone receptor (Homo sapiens), P34981; TRHR cells, calcium flux fluo-8, FDSS agonist mode; activation, % at 2 µM; hit rate 0.18% among 360,000; AID 493084, 2011; note: 0% is about no effect
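Agonist-mode FDSS calcium read (Ex 480/Em 530, 1 s cycles) in 1536-well TRHR cells with fluo-8 dye, after 10-cycle baseline and 23 nL compound addition; TRH at EC20 (10 nM final) added afterwards for the enhancer phase.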
D1 PAM = Potentiators of Human D1 Dopamine Receptor: qHTS; HEK293 TREx D1 cells, calcium flux, dopamine EC20 potentiation; potentiation, % at 10 µM; hit rate 0.036% among 360,000; in the data active = potentiation above about 30%; note: 0% is about no effect
D1 ag = Allosteric Agonists of the Human D1 Dopamine Receptor: qHTS; hit rate 1% among 360,000; AID 504660, 2011; HEK293 T-REx D1 cells, calcium flux, agonist mode; D(1A) dopamine receptor (Homo sapiens), P21728; activation, % at 2 µM; note: 0% is about no effect
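Tetracycline-induced HEK293 TREx D1 cells, force-coupled to calcium signalling, were dye-loaded with a no-wash calcium kit. Compound was pin-added after a 10 s baseline. Fluorescence was read kinetically at 1 cycle/s for 180 s, with calcium rises flagged as agonism.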
TRHR enhancer = qHTS for Small Molecule Agonists and Allosteric Enhancers of Human TRH Receptor: Primary Screen for Enhancers; Thyrotropin-releasing hormone receptor (Homo sapiens), P34981; TRHR cells, fluo-8 calcium fluorescence, EC20 TRH enhancement; enhancement, % at 2 µM; hit rate 0.66% among 360,000; AID 493056, 2011; in the data active = enhancement above about 30%; note: 0% is about no effect
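TRHR-expressing cells loaded with fluo-8 calcium dye were read kinetically (ex 480/em 530) during compound addition, then stimulated with an EC20 of TRH (10 nM final). Enhancement of the Gq-mediated intracellular calcium response was scored.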
An asterisk follows results filed as active; . = no result shown. Only some compounds are listed: those with a hit (about 4.7% of all), similar ones and a draw of the others. Cut-off read from the data, not from the text of the source, unless noted: active = activation above about 30%; inactive = the rest.

SMILES	D1 antagonist	TRHR ag	D1 PAM	D1 ag	TRHR enhancer
COC(=O)c1c(C)sc(-c2c(-c3cccc(Cl)c3)[nH]c3c2c(=O)[nH]c(=O)n3C)c1O	5	36*	-1	62*	-2
CCN(CC(=O)Nc1cc(C)nn1-c1nc(C)cc(C)n1)Cc1ccccc1	0	-1	-5	0	33*
COc1ccc(Cl)cc1NC(=O)CN(C)C(=O)CCNC(=O)c1ccccc1OC	-13	-2	-2	2	-11
O=C(Nc1ccc(Cl)c(Cl)c1)Nc1ccccc1O	-37*	3	-4	21	7
Cc1nc(SC(C)C(=O)Nc2ccccc2Cl)cc(-c2ccccc2)n1 (centres undefined)	8	2	2	1	-8
Cc1ccc(-c2cn3cccnc3n2)cc1NC(=O)Cc1ccccc1	-73*	1	0	1	4
COc1ccc(CNC(=O)c2ccccc2SCC(=O)NCc2ccco2)cc1	13	-1	-1	0	-4
COc1cccc(-c2nc3c(C#N)c[nH]n3c2NC2CCCCC2)c1OC	0	0	1	1	14
O=S(=O)(Nc1ccc(N2CCCCC2)cc1)c1ccc(F)c(F)c1	-8	-1	-3	58*	1
COC(=O)C(C)Sc1nnc2cc(C)c3cc(C)cc(C)c3n12 (centres undefined)	-10	0	2	-1	4
Cc1cc(C)n(C(=O)/C(C#N)=N/Nc2cc(Cl)cc(Cl)c2)n1	-34*	1	-6	20	-9
CC1CCN(CC(=O)Nc2ccc(S(=O)(=O)N3CCCC(C)C3)cc2)CC1 (centres undefined)	-32*	2	-5	20	0
CCN(CC(=O)NCc1ccc(Cl)cc1)C(=O)c1ccc(S(=O)(=O)NCc2ccco2)cc1	-9	0	3	4	-6
N#C/C(=C\c1sc(N2CCOCC2)nc1-c1ccccc1)C(=O)Nc1cccc2ccccc12	-5	11	2	40*	3
Cc1ccc2nc(Cl)c3cc(C(=O)NC4CCCCC4)sc3c2c1	-18	0	-1	-1	-3
O=C(CCCc1ccccc1)NC1CC(=O)N(c2ccc(F)cc2)C1 (centres undefined)	.	0	-2	-4	1
C1=C(c2ccccc2)CCN(c2ncnc3nc[nH]c23)C1	-66*	1	-10	2	-6
Cc1cccc(NC(=O)c2oc3c(c2C)-c2[nH]ncc2CC3)c1C	-24	0	4	6	4
CC1(C)CC(=O)C2=C(C1)NC(=O)CC2c1ccccc1F (centres undefined)	-31*	0	-6	1	-6
O=C(Nc1ccccc1)Nc1ccc(Cl)c([N+](=O)[O-])c1	-46*	1	-10	32*	-5
O=C(NC1CCN(C(=O)NC2CCCCC2)CC1)c1ccco1	1	1	-1	3	-1
Cc1ccc(NC(=O)CC2=NC(=O)C(CC(=O)Nc3ccccc3F)S2)cc1 (centres undefined)	-50*	0	-5	1	3
COC(=O)c1ccccc1NS(=O)(=O)c1ccc2c(c1)oc(=O)n2C	5	0	-22	3	2
NC(=O)CC(c1ccccc1)c1ccc2c(c1)OCO2 (centres undefined)	0	0	0	2	33*
CN1CCN(C(=O)c2cc(COc3ccccc3)on2)[C@@H](c2ccccc2)C1	3	1	-2	6	3
